Screening data as filed in PubChem BioAssay.
ADAM17 inh: ADAM17 inhibitors, primary screen, biochemical, QFRET; Disintegrin and metalloproteinase domain-containing protein 17 (Homo sapiens), P78536; recombinant ADAM17, EDANS/DABCYL FRET peptide cleavage; inhibition, % at 6.95 µM; 0.83% of 370,000 active;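 active = inhibition above the mean of compounds lying between control limits plus 3 SD, set per campaign, cut at about 8.5% in these data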
FAS TE block: FAS thioesterase domain inhibitors, primary screen, biochemical, fluorescence intensity, uHTS; Fatty acid synthase (Homo sapiens), P49327; recombinant FAS-TE, OMFH fluorogenic substrate, fluorescence endpoint; inhibition, % at 15 µM; 0.67% of 360,000 active; AID 602261, 2012;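 active = compounds whose normalised, plate-corrected inhibition of enzyme fluorescence in the single-dose primary screen is 50% or more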
GC-B act: human GC-B receptor activators, primary screen, HEK293 GC-B cells, cGMP TR-FRET, EC30 CNP | AID 1920062, 2024 | 0% at EC30 CNP, 100% saturating CNP | activation, % at 10 µM | 0.11% of 370,000 active | Atrial natriuretic peptide receptor 2 (Homo sapiens), P20594;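 active = activation at 10 µM reaching about 35% in either raw or pattern-adjusted values, limit read from the data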
Target sequence (P20594 whole entry, looked up): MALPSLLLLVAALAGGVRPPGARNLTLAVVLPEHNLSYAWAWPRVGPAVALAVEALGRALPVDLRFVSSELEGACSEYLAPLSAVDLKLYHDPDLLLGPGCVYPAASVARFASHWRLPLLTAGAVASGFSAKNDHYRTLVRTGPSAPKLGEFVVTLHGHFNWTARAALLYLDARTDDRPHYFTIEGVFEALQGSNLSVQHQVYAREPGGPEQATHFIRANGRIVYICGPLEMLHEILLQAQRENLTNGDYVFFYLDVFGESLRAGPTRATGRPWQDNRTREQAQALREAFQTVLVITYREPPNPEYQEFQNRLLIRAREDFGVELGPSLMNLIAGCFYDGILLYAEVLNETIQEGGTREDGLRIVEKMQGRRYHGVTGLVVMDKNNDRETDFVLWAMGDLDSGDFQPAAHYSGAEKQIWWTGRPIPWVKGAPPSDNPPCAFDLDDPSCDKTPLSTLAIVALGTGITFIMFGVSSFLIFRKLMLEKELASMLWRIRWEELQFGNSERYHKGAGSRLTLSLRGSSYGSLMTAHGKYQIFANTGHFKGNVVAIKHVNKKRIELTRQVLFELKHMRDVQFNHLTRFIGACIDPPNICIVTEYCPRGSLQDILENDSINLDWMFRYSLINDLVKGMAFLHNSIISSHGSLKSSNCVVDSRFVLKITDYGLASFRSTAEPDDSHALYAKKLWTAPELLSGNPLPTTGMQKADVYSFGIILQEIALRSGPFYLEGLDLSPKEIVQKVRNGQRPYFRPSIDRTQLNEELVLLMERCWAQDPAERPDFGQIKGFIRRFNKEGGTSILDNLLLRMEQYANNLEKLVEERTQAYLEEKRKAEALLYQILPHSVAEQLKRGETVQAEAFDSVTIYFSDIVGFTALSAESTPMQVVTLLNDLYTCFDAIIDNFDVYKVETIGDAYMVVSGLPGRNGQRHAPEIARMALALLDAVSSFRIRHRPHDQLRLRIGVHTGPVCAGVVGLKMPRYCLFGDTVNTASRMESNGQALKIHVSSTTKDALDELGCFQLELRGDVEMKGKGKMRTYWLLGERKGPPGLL
GC-A act: GC-A stimulated cGMP production enhancers – HEK293 GC-A cells, cGMP TR-FRET, EC30 ANP, primary screen; 0% at EC30 ANP, 100% saturating ANP; 0.14% of 370,000 active; activation, % at 10 µM; in the data active = activation above about 40%
ADAM10 inh: human ADAM10 inhibitors, primary screen, biochemical, QFRET, HTS; Disintegrin and metalloproteinase domain-containing protein 10 (Homo sapiens), O14672; recombinant ADAM10, EDANS/DABCYL FRET peptide cleavage, 3 h; inhibition, % at 7 µM; 0.62% of 370,000 active;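 active = inhibition above a per-campaign cutoff equal to the mean of compounds falling between control-based bounds plus 3 SD, cut at about 20% in these data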
FAS-TE conf: FAS thioesterase domain inhibitors, confirmation, biochemical, fluorescence intensity, single concentration; inhibition, % at 15 µM; recombinant FAS-TE, OMFH fluorogenic substrate; AID 624325, 2012; shares compounds with FAS TE block; 45% of 2,300 active;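 active = compounds inhibiting the enzyme by at least 50% at 15 µM in any one of the replicates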
Hits are given with their value; – = inactive; · = not tested or not shown. Compounds with a hit are over-represented: about 2% of the library has one in this group of screens.

SMILES	ADAM17 inh	FAS TE block	GC-B act	GC-A act	ADAM10 inh	FAS-TE conf
CCOC(=O)N1CCN(Cc2cc(=O)oc3ccc4ccccc4c23)CC1	–	–	–	–	–	·
COC(=O)[C@]12CCCCC=C1N(Cc1ccc(OC)cc1)C(=O)[C@@H]2CC(=O)N1CCN(C(=O)C2CC2)CC1	–	·	–	–	–	·
COc1ccc(-c2csc(N3C(=O)CNC3=S)n2)cc1	–	–	–	–	–	·
CCn1cc(C(=O)NCc2ccc(C)cc2)c(=O)c2cc(S(=O)(=O)N(C)C)ccc21	–	56.1	–	–	–	61.7
Cc1ccccc1C(=O)NC1CCCCN(Cc2cccc(C(F)(F)F)c2)C1=O (centres undefined)	–	·	–	–	–	·
O=C(Cn1c(=O)c2c(ncn2Cc2ccccc2)n(Cc2ccccc2)c1=O)N1CCc2ccccc21	–	66	–	–	–	–
CCC[C@H]1[C@@H](NC(=O)c2cccc(Cl)c2)CC[C@@]23CCCN2C(=O)CCC[C@@H]13	–	·	–	–	–	·
CCN(CC)c1ccc(-c2nn3c(-c4ccccc4Cl)nnc3s2)cc1	–	·	–	–	–	·
COc1ccc2c(c1)OC[C@H]1[C@H]2N2C(=O)c3ccc(C)cc3NC(=O)[C@@]2(C)[C@H]1c1ccccc1	9.6	90	–	–	–	–
COc1ccc(S[C@]2(C(=O)N3CCOCC3)CC(=O)N(c3ccc(C#N)cc3)[C@@H]2c2ccc(OC)cc2)cc1	–	·	–	–	–	·
FC(F)(F)c1cccc(NC(=S)NCc2ccccn2)c1	–	–	–	–	–	·
O=C(/C=C/c1cc([N+](=O)[O-])ccc1OC(F)F)Nc1cccc2ccccc12	–	63	–	–	–	48
O=C(CN1C(=O)S/C(=C\c2ccccc2)C1=O)Nc1cc([N+](=O)[O-])ccc1O	–	81	–	–	–	82
CCCCn1cnc2c(=O)[nH]ccc21	–	·	–	–	–	·
CCCCNC(=O)C[C@@H]1C[C@@]2(C(=O)OCC)CCCC=C2N(Cc2ccc(Cl)cc2Cl)C1=O	–	–	–	–	–	·
Cc1cc(C)c(S(=O)(=O)N2CCN(c3ccc([N+](=O)[O-])c(-n4nc(C)cc4C)c3)CC2)c(C)c1	–	–	–	–	–	·
O=C1C[C@@H](c2ccccc2)N=C2N(Cc3ccc4c(c3)OCO4)C/C(=C/c3ccccc3)N12	–	·	–	–	–	·
Cn1c(=O)c2cc(S(=O)(=O)N3CCN(CCO)CC3)ccc2n(C)c1=O	–	·	–	–	–	·
O=C1OCCN1C(=O)[C@H]1[C@H](c2ccccc2)C(c2cccc(Cl)c2)=NN1c1ccccc1	·	56	·	·	·	–
Cc1ccc([N+](=O)[O-])cc1NC(=O)CCc1ccccc1	–	50	–	–	–	52
CCOC(=O)c1sc(NC(=O)c2ccc(S(=O)(=O)N3CCCCC3)cc2)nc1-c1ccccc1	–	65.2	–	–	–	–
CC1CC(C)CN(CCCNS(=O)(=O)c2cc3c(cc2Br)CCN3C(=O)C2CC2)C1 (centres undefined)	–	·	–	–	–	·
CC1CCc2c(sc3nc(CN4CCN(S(=O)(=O)c5ccccc5[N+](=O)[O-])CC4)[nH]c(=O)c23)C1 (centres undefined)	–	91	–	–	–	50
C=C(C)CSc1ncc(-c2cccc(C(F)(F)F)c2)cn1	–	58.0	–	–	–	36.3
Cc1ccc(C)c(C(=O)COC(=O)c2cc([N+](=O)[O-])ccc2NCCO)c1	–	62.3	–	–	–	–
SMILES	ADAM17 inh	FAS TE block	GC-B act	GC-A act	ADAM10 inh	FAS-TE conf
O=C(c1ccccc1)c1ccc(OCCO)cc1	–	–	–	–	–	·
O=C(Cn1c(=O)c2sccc2n(Cc2ccc([N+](=O)[O-])cc2)c1=O)NCCc1ccccc1	–	75	–	–	–	76
Cc1cc(C)c2[nH]c(=O)c(CN(Cc3cccs3)C(=S)NCc3ccco3)cc2c1	–	62	–	–	–	–
C[C@H](NC(=O)c1nc[nH]c1C(=O)NCCCCCNC(=O)OC(C)(C)C)C(=O)OCc1ccccc1	–	–	–	–	–	·
COc1ccc(-c2cc(-c3nnc(SCc4cccc5ccccc45)n3N)[nH]n2)cc1	–	·	–	–	–	·
O=C(Cn1nc(-c2ccco2)ccc1=O)Nc1ccc(Cl)c(Cl)c1	–	59	–	–	–	36
COC(=O)c1cc(C(=O)Nc2nnc(CC(C)(C)C)s2)cc([N+](=O)[O-])c1	–	52	–	–	–	59
CCOC(=O)CN(C(=O)COc1nc(-c2ccccc2)cc(C)c1C#N)c1cccc(OC)c1	–	52	–	–	–	–
N#Cc1ccc(CSc2ccc(S(=O)(=O)N3CCCC3)cn2)cc1	–	63.9	–	–	–	63.6
CCN1C(=O)C(CC(=O)Nc2ccc(OC)cc2)N(CCc2ccccc2)C1=S (centres undefined)	–	–	–	–	–	·
C[C@@]12C(=O)N(c3ccc(Cl)cc3)C(=O)N1[C@@H]1c3ccccc3OC[C@@H]1[C@H]2c1ccccc1	–	–	–	–	–	·
COc1ccc(C2C(C(=O)N3CCN(c4ccccc4C)CC3)CC(=O)N2c2ccc(OC)cc2)cc1 (centres undefined)	–	·	–	–	–	·
Cc1sc2ncnc(N3CCC(C(=O)Nc4sc5c(c4C(N)=O)CCC(C)C5)CC3)c2c1C (centres undefined)	–	66	–	–	–	–
N#Cc1c(C(F)(F)F)cc(-c2ccc(F)cc2)nc1SCC(=O)O	–	–	–	–	–	·
Cc1ccc(NC(=O)/C(=C/C=C/c2ccccc2)NC(=O)c2ccccc2)cc1	–	63	–	–	–	–
COC(=O)[C@H]1C[C@@]2(N3CCCC3)c3ccccc3N(C(=O)OC(C)(C)C)[C@H]2N1C(=O)OC(C)(C)C	–	·	–	–	–	·
CCOc1ccc(-n2c(SCC(=O)Nc3ccc4c(c3)OCCO4)nc3c(c2=O)SCC3)cc1	–	62	–	–	–	–
Cc1cccc(C2=NN(c3ccccc3)[C@@H](C(=O)N3CCOC3=O)[C@@H]2c2ccc(Cl)cc2)c1	–	56	–	–	–	–
CCCC[C@H](C(=O)N(C)c1ccccc1)[C@@H](O)c1ccc(C(C)=O)cc1	–	·	–	–	–	·
O=C(CCCc1ccccc1)Nc1cccc([N+](=O)[O-])c1	–	66	–	–	–	60
O=C(CN1CCCCCC1)Nc1cccc([N+](=O)[O-])c1	–	–	–	–	–	·
